Test results: PubChem BioAssay (Tox21)
Inconclusive results are not listed. Activity calls are given as the source filed them. Unless noted, calls come from the whole dose curve.

Columns and labels:
[1] = Nuclear factor erythroid 2-related factor 2/antioxidant responsive element (Nrf2/ARE) small molecule agonists: qHTS cell viability counter screen in human keratinocytes (AID 1919968; active = well fitted cell-killing curve with a large enough effect in the repeat runs; note: nearly all actives have a fitted effect of over 55% in size)
Outline: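 KeratinoSens cells (HaCaT keratinocytes stably carrying an ARE-luciferase reporter) were seeded at 1,500 cells/well and rested 5 h at 37 C/5% CO2. They were then exposed to compounds in DMSO for 23 h. Viability was read by CellTiter-Fluor fluorescence after 1 h.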

[2] = Nuclear factor erythroid 2-related factor 2/antioxidant responsive element (Nrf2/ARE) small molecule agonists: luciferase reporter gene qHTS assay in human keratinocytes (AID 1919969); note: nearly all actives have a fitted effect of over 35% in size; note: potency is the fitted concentration of half-maximal effect
[3] = target: Gonadotropin-releasing hormone receptor (Homo sapiens) (UniProt P30968); experiment: Human gonadotropin-releasing hormone receptor (GnRHR) small molecule agonists, calcium flux assay in GnRHR-HEK293 cells (AID 1920063); note: nearly all actives have a fitted effect of over 35% in size
Sequence of Gonadotropin-releasing hormone receptor (Homo sapiens) (P30968 whole entry, looked up): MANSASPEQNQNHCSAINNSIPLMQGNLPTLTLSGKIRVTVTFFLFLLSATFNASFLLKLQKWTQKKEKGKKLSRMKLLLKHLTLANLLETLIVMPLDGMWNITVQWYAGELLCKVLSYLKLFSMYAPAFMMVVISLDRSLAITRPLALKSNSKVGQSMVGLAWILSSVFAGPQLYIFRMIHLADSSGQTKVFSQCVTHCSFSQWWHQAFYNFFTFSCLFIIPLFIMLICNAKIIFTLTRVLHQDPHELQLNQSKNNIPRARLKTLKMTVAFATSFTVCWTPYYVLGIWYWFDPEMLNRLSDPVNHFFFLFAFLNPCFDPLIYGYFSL
Outline: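 HEK293 cells stably expressing human GnRHR were plated 18 h at 37 °C, loaded with calcium dye 1 h at 37 °C, then given compound in agonist mode; fluorescence (Ex/Em 480/540) read kinetically for 3 min at 1 s intervals.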

[4] = G protein-coupled receptor (GPCR) small molecule agonists, calcium flux assay: HEK293 wild type cell line counter screen (AID 1920065)
Outline: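 Cells were plated and cultured 18 h at 37 C/5% CO2, then loaded with calcium dye for 1 h at 37 C. Compounds in DMSO were pin-transferred in agonist mode, and fluorescence (Ex/Em 480/540) was read kinetically for 3 min at 1 s intervals.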

[5] = p53 small molecule agonists, cell-based qHTS assay with human liver microsomes: qHTS cell viability counter screen (AID 1963579); note: nearly all actives have a fitted effect of over 45% in size
Outline: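 Cells carrying the p53 response-element beta-lactamase reporter are treated for 16 h at 37 C with test compounds in the presence of human liver microsomes and NADPH (both 0.5 mg/mL final); ATP-based CellTiter-Glo luminescence then reports viability.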

[6] = p53 small molecule agonists, cell-based qHTS assay with rat liver microsomes: qHTS cell viability counter screen (AID 1963580); note: nearly all actives have a fitted effect of over 45% in size
Outline: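 Intracellular ATP, by CellTiter-Glo luminescence, defines viability. HCT-116 p53RE-bla cells, 4,000 per well, were compound-treated in the presence of rat liver microsomes and NADPH for 16 h at 37 C.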

[7] = p53 small molecule agonists, cell-based qHTS assay: qHTS cell viability counter screen (AID 1963581); note: nearly all actives have a fitted effect of over 45% in size
Outline: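 p53RE-bla HCT-116 cells were exposed to compounds for 16 h at 37 C; after the beta-lactamase FRET read in the same wells, CellTiter-Glo was added and luminescence (intracellular ATP) read after 30 min at room temperature.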

[8] = target: 5-hydroxytryptamine receptor 2A (Homo sapiens) (UniProt P28223); experiment: 5-hydroxytryptamine receptor 2A (HTR2A) small molecule antagonists, cell-based qHTS assay (AID 1963586); note: nearly all actives have a fitted effect of over 45% in size
Sequence of 5-hydroxytryptamine receptor 2A (Homo sapiens) (P28223 whole entry, looked up): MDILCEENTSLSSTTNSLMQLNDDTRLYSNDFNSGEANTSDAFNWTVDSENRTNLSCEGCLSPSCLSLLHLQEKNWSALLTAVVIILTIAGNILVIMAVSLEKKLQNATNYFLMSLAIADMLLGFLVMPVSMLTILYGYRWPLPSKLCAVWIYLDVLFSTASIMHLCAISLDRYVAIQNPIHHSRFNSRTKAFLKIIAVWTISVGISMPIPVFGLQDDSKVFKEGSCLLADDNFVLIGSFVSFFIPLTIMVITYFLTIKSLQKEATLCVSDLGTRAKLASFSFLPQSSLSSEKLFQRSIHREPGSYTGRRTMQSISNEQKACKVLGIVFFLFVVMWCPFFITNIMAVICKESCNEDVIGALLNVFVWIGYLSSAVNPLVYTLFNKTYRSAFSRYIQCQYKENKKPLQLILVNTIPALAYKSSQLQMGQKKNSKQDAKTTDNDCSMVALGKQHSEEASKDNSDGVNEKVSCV
Outline: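 Antagonist-mode intracellular calcium assay: DOI (4 nM) added after 5 min compound pre-incubation at room temperature to dye-loaded HTR2A-CHO cells. Fluorescence followed for 3 min, sampled every second.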

[9] = target: 5-hydroxytryptamine receptor 2A (Homo sapiens) (UniProt P28223); experiment: 5-hydroxytryptamine receptor 2A (HTR2A) small molecule agonists, cell-based qHTS assay (AID 1963587); note: nearly all actives have a fitted effect of over 30% in size
Outline: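 Kinetic calcium-flux fluorescence (2 min, 1 sec intervals) after compound addition in agonist mode. HTR2A-CHO cells were cultured 18 h, then dye-loaded 1 h at 37 C.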

[10] = target: Muscarinic acetylcholine receptor M1 (Homo sapiens) (UniProt P11229); experiment: Cholinergic receptor muscarinic 1 (CHRM1) small molecule antagonists, cell-based qHTS assay (AID 1963588); note: nearly all actives have a fitted effect of over 40% in size
Sequence of Muscarinic acetylcholine receptor M1 (Homo sapiens) (P11229 whole entry, looked up): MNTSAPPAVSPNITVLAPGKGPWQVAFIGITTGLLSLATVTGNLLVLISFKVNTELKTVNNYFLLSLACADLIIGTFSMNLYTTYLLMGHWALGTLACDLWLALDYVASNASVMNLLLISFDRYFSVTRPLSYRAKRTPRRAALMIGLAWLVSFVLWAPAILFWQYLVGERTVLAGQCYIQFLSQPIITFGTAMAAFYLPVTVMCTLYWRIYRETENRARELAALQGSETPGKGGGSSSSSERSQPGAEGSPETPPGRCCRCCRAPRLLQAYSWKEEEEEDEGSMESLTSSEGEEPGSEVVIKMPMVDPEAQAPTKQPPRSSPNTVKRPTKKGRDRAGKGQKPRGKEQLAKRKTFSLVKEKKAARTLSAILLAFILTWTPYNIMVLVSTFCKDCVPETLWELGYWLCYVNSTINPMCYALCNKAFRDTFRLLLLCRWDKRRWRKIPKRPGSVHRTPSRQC
Outline: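 CHRM1-CHO calcium-flux assay, antagonist mode. Cells were seeded 18 h, dye-loaded 1 h at 37 C and given compound for 5 min at RT, then acetylcholine was added at 50nM. FDSS fluorescence was read 3 min; 15 concentrations, three runs.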

[11] = target: Muscarinic acetylcholine receptor M1 (Homo sapiens) (UniProt P11229); experiment: Cholinergic receptor muscarinic 1 (CHRM1) small molecule agonists, cell-based qHTS assay (AID 1963589); note: nearly all actives have a fitted effect of over 35% in size
Outline: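 CHO cells stably expressing human CHRM1, seeded 18 h at 37 C/5% CO2, dye-loaded 1 h at 37 C, then given compound in agonist mode; intracellular calcium fluorescence read kinetically at 1 s intervals. Fifteen concentrations, three independent runs.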

[12] = cAMP Responsive Elements (CRE) small molecule antagonists, cell-based qHTS assay (AID 1963591; active = well fitted inhibition curve with a large enough effect in the signal ratio in the repeat runs, not every such curve was filed as active; the % refers to the signal ratio)
Outline: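 CRE-bla HEK293T cells were plated 18 h at 37 °C/5% CO2, pinned with compound in DMSO, then stimulated with NKH477 at 0.25 uM final for 3 h. LiveBLAzer B/G FRET substrate was added and plates incubated 2 h at room temperature.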

[13] = target: Beta-2 adrenergic receptor (Homo sapiens) (UniProt P07550); experiment: Adrenergic beta2 receptor (ADRB2) small molecule antagonists, cell-based qHTS assay (AID 1963592); note: series mostly up to about 92 µM; nearly all actives have a fitted effect of over 50% in size
Sequence of Beta-2 adrenergic receptor (Homo sapiens) (P07550 whole entry, looked up): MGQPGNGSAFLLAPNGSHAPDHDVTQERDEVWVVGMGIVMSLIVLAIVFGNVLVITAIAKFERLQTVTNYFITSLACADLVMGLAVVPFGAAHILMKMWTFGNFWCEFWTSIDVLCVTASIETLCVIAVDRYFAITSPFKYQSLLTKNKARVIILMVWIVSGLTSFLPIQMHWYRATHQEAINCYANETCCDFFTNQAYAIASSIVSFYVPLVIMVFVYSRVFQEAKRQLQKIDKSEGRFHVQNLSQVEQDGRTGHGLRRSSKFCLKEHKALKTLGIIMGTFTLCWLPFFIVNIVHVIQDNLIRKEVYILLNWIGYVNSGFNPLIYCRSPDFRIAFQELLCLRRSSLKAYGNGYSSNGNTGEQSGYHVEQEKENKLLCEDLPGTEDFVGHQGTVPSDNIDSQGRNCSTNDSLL
Outline: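 Cells (CHO, stable ADRB2 overexpression) incubated 18-20hr at 37C; compounds added from DMSO; agonist mix (1nM isoproterenol, 100uM IBMX, 25uM Ro-20-1724) added; 0.5hr RT; d2-cAMP and anti-cAMP-cryptate added; 1hr RT; 665/615 nm read.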

[14] = target: Beta-2 adrenergic receptor (Homo sapiens) (UniProt P07550); experiment: Adrenergic beta2 receptor (ADRB2) small molecule agonists, cell-based qHTS assay (AID 1963593);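 note: CHO cells stably overexpressing human ADRB2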
Outline: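 CHO cells stably over-expressing ADRB2 were plated overnight at 37C, then dosed with compounds plus a stimulation mix containing 100uM IBMX and 25uM Ro-20-1724 for 0.5hr at room temperature. cAMP was measured by HTRF competition, 1hr.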

[15] = target: D(2) dopamine receptor (Homo sapiens) (UniProt P14416); experiment: Dopamine D2 receptor (DRD2) small molecule antagonists, cell-based qHTS assay (AID 1963595; active = well fitted inhibition curve with a large enough effect in the signal ratio in the repeat runs, with a control signal flat; the % refers to the signal ratio)
Sequence of D(2) dopamine receptor (Homo sapiens) (P14416 whole entry, looked up): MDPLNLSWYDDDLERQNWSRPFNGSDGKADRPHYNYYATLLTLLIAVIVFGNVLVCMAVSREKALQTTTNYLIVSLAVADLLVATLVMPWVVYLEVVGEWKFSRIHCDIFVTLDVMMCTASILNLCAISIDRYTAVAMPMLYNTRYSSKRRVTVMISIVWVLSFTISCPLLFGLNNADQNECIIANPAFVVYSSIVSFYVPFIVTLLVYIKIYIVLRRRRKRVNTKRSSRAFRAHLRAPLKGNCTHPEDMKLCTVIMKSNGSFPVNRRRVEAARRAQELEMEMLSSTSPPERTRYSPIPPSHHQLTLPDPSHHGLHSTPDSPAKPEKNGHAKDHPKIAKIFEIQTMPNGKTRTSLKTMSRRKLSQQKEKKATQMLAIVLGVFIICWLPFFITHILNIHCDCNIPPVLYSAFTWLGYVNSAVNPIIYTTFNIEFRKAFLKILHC
Outline: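 Human DRD2 antagonist qHTS measuring cAMP by HTRF. The cells are exposed to compound for 10 min, then to NKH477 (200 nM) and quinpirole (12 nM) for 30 min at RT, with Ro20-1724 (0.1 mM) present throughout.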

[16] = cAMP Responsive Elements (CRE) small molecule agonists, cell-based qHTS assay (AID 1963590)
Outline: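 CRE-bla HEK 293T cells in DMEM with 10% dialyzed FBS, NEAA, pyruvate and 25 mM HEPES were plated 18 h at 37 C/5% CO2, then exposed to compounds in DMSO for 3 h before LiveBLAzer B/G FRET substrate addition.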

[17] = target: D(2) dopamine receptor (Homo sapiens) (UniProt P14416); experiment: Dopamine D2 receptor (DRD2) small molecule agonists, cell-based qHTS assay (AID 1963594); note: nearly all actives have a fitted effect of over 35% in size
Outline: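 cAMP accumulation in DRD2-HEK293 cells measured by HTRF after 1 h detection; compounds added 10 min before NKH477 (200nM […]) forskolin-analogue stimulation, 30 min at room temperature, with Ro20-1724 present at 0.1 mM final.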

[18] = p53 small molecule agonists, cell-based qHTS assay with rat liver microsomes (AID 1963578)
Outline: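 Read-out is beta-lactamase reporter fluorescence (LiveBLAzer, 2 h, room temperature, dark) in p53RE-bla cells treated 16 h at 37 C with compound, rat liver microsomes and NADPH, both 0.5 mg/mL final.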

[19] = p53 small molecule agonists, cell-based qHTS assay with human liver microsomes (AID 1963577)
Outline: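 Compounds act here after metabolic activation: human liver microsomes and NADPH, both at 0.5 mg/mL final, were co-added to p53RE-bla cells. Incubation ran 16 h at 37 C, followed by LiveBLAzer detection.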

Measured: Potency

CC(CC=O)CCCC(C)(C)O (stereo unspecified)
not listed: [16] | [17] | [18] | [19]
inactive: all other assays above

CCOc1ccc(OCC)c(Cl)c1
not listed: [9] | [18] | [19]
inactive: all other assays above

Cc1c(-c2ccccc2)oc2c(C(=O)OCCN3CCCCC3)cccc2c1=O
not listed: [8] | [9] | [10] | [11] | [15] | [16] | [19]
inactive: all other assays above

CCOCC(C)O (stereo unspecified)
not listed: [7] | [17] | [18] | [19]
inactive: all other assays above

CCC(C)OC(C)CC (stereo unspecified)
not listed: [8] | [11] | [15] | [18] | [19]
inactive: all other assays above

CC(C)Nc1ccc(NC(C)C)c2c1C(=O)c1ccccc1C2=O
not listed: [7] | [17] | [19]
inactive: all other assays above

CCc1cccc2c(CCO)c[nH]c12
not listed: [5] | [19]
inactive: all other assays above

OCCC1CCCCN1 (stereo unspecified)
not listed: [14] | [18] | [19]
inactive: all other assays above

O=C(Cl)c1cc(Cl)cc(Cl)c1
not listed: [6] | [12] | [18]
inactive: all other assays above

C=CC(=O)[O-].C=CC(=O)[O-].[Zn+2]
not listed: [8] | [10] | [18] | [19]
inactive: all other assays above

COC(=O)c1ccc(C(=O)O)cc1
not listed: [7] | [8] | [14] | [18]
inactive: all other assays above

CCCCN1C(=O)c2ccccc2C1=O
not listed: [12] | [14] | [18] | [19]
inactive: all other assays above

CCCCCCCCCCC[C@@H](C[C@@H]1OC(=O)[C@H]1CCCCCC)OC(=O)[C@H](CC(C)C)NC=O
not listed: [13] | [14] | [19]
inactive: all other assays above

c1ccc(CN(Cc2ccccc2)Cc2ccccc2)cc1
active: [2] 54.4 µM
not listed: [18] | [19]
inactive: all other assays above

CC(CO)(CO)[N+](=O)[O-]
not listed: [13] | [18] | [19]
inactive: all other assays above
